# Measured values published in the supplement of paper PMC4022240.
# ± gives the standard deviation.
# T1: HaloTag-ATRX ADD domain (163-292)
# T1 chain: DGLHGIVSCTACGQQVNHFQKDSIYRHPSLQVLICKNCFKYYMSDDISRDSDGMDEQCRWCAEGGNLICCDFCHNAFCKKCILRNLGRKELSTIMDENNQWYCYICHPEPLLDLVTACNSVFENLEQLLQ
# Columns and labels:
# Assay in all cases: peptide microarray binding signal (635 nm), min-max normalized on array (fraction of array maximum); higher = stronger binding
# [1] = molecular target: T1, HaloTag-ATRX ADD domain (163-292)
# Procedure: (§1)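 Histone 13-mer peptides were synthesized as cellulose conjugates with a C-terminal 20-atom PEG linker and printed in triplicate on nitrocellulose. The sequence given is the unmodified backbone; PTMs (Kme1/2/3, Kac, Sph/Tph, Rme/Rme2a/Rme2s, Rcit) are listed in the label and the 'peptide modifications' condition. Slides were probed at 4 °C for 1 h with biotin-labelled (HQ)5-HaloTag reader fusions (ATRX-ADD, ING2-PHD) then streptavidin-Alexa647, or with rabbit histone antibodies then anti-rabbit Alexa647. The mean 635 nm signal of the triplicate spots was scaled 0-1 between the lowest and highest values on each array.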
# [2] = molecular target: HaloTag-ING2 PHD (mouse Ing2 200-280)
# Procedure: as §1
# [3] = molecular target: anti-H3K4me3 antibody ab8580
# Procedure: as §1
# [4] = molecular target: anti-H3K9me3 antibody ab8898
# Procedure: as §1
# [5] = peptide region: H2B 17-29, peptide modifications: H2BK23ac, binder concentration: 1:2,000 dilution
# [6] = peptide region: H2B 17-29, peptide modifications: H2BK23ac, binder concentration: 1:10,000 dilution
# [7] = peptide region: H3 1-13, peptide modifications: H3K4me1 H3K9me1, binder concentration: 1:2,000 dilution
# [8] = peptide region: H3 1-13, peptide modifications: H3K4me1 H3K9me1, binder concentration: 1:10,000 dilution
# [9] = peptide region: H2B 17-29, peptide modifications: H2BK27ac, binder concentration: 1:2,000 dilution
# [10] = peptide region: H2B 17-29, peptide modifications: H2BK27ac, binder concentration: 1:10,000 dilution
# [11] = peptide region: H3 1-13, peptide modifications: H3K4me1, binder concentration: 1:2,000 dilution
# [12] = peptide region: H3 1-13, peptide modifications: H3K4me1, binder concentration: 1:10,000 dilution
# [13] = peptide region: H3 1-13, peptide modifications: H3K4ac H3K9me3, binder concentration: 1:2,000 dilution
# [14] = peptide region: H3 1-13, peptide modifications: H3K4ac H3K9me3, binder concentration: 1:10,000 dilution
# [15] = peptide region: H3 1-13, binder concentration: 1:2,000 dilution
# [16] = peptide region: H3 1-13, binder concentration: 1:10,000 dilution
# [17] = peptide region: H3 1-13, peptide modifications: H3K4ac, binder concentration: 1:2,000 dilution
# [18] = peptide region: H3 1-13, peptide modifications: H3K4ac, binder concentration: 1:10,000 dilution
# [19] = peptide region: H2B 17-29, peptide modifications: H2BK24ac H2BK27ac H2BK28ac, binder concentration: 1:2,000 dilution
# [20] = peptide region: H2B 17-29, peptide modifications: H2BK24ac H2BK27ac H2BK28ac, binder concentration: 1:10,000 dilution
# [21] = peptide region: H2B 17-29, peptide modifications: H2BK24ac H2BK27ac, binder concentration: 1:2,000 dilution
# [22] = peptide region: H2B 17-29, peptide modifications: H2BK24ac H2BK27ac, binder concentration: 1:10,000 dilution
# [23] = peptide region: H2B 17-29, peptide modifications: H2BK24ac H2BK28ac, binder concentration: 1:2,000 dilution
# [24] = peptide region: H2B 17-29, peptide modifications: H2BK24ac H2BK28ac, binder concentration: 1:10,000 dilution
binder,measurement,setting,value
AVTKAQKKDGKKR [H2B 17-29 A V T K A Q Kac K D G K K R],peptide microarray binding signal,"[1]; peptide region: H2B 17-29, peptide modifications: H2BK23ac, binder concentration: 50 nM",0.00376 ± 0.00013
same,peptide microarray binding signal,"[1]; peptide region: H2B 17-29, peptide modifications: H2BK23ac, binder concentration: 500 nM",0.00514 ± 0.0009
same,peptide microarray binding signal,"[2]; peptide region: H2B 17-29, peptide modifications: H2BK23ac, binder concentration: 10 nM",0.00424 ± 9.6e-05
same,peptide microarray binding signal,"[2]; peptide region: H2B 17-29, peptide modifications: H2BK23ac, binder concentration: 100 nM",0.00666 ± 0.00022
same,peptide microarray binding signal,[3]; [5],0.00051 ± 9.7e-05
same,peptide microarray binding signal,[3]; [6],0.000742
same,peptide microarray binding signal,[4]; [5],0.000498 ± 3.6e-05
same,peptide microarray binding signal,[4]; [6],0.00104 ± 1.1e-05
ARTKQTARKSTGG [H3 1-13 A R T Kme Q T A R Kme S T G G],peptide microarray binding signal,"[1]; peptide region: H3 1-13, peptide modifications: H3K4me1 H3K9me1, binder concentration: 50 nM",0.00743 ± 0.00015
same,peptide microarray binding signal,"[1]; peptide region: H3 1-13, peptide modifications: H3K4me1 H3K9me1, binder concentration: 500 nM",0.0134 ± 0.00046
same,peptide microarray binding signal,"[2]; peptide region: H3 1-13, peptide modifications: H3K4me1 H3K9me1, binder concentration: 10 nM",0.105 ± 0.023
same,peptide microarray binding signal,"[2]; peptide region: H3 1-13, peptide modifications: H3K4me1 H3K9me1, binder concentration: 100 nM",0.145 ± 0.024
same,peptide microarray binding signal,[3]; [7],0.0452 ± 0.0073
same,peptide microarray binding signal,[3]; [8],0.0277 ± 0.0056
same,peptide microarray binding signal,[4]; [7],0.00387 ± 0.00011
same,peptide microarray binding signal,[4]; [8],0.00248 ± 0.00012
AVTKAQKKDGKKR [H2B 17-29 A V T K A Q K K D G Kac K R],peptide microarray binding signal,"[1]; peptide region: H2B 17-29, peptide modifications: H2BK27ac, binder concentration: 50 nM",0.00248 ± 9e-05
same,peptide microarray binding signal,"[1]; peptide region: H2B 17-29, peptide modifications: H2BK27ac, binder concentration: 500 nM",0.00624 ± 0.00045
same,peptide microarray binding signal,"[2]; peptide region: H2B 17-29, peptide modifications: H2BK27ac, binder concentration: 10 nM",0.00185 ± 3.3e-05
same,peptide microarray binding signal,"[2]; peptide region: H2B 17-29, peptide modifications: H2BK27ac, binder concentration: 100 nM",0.00149 ± 4.1e-05
same,peptide microarray binding signal,[3]; [9],0.00126 ± 4.4e-05
same,peptide microarray binding signal,[3]; [10],0.000913 ± 1.6e-05
same,peptide microarray binding signal,[4]; [9],0.000302 ± 3.1e-06
same,peptide microarray binding signal,[4]; [10],0.000404 ± 4.4e-06
ARTKQTARKSTGG [H3 1-13 A R T Kme Q T A R K S T G G],peptide microarray binding signal,"[1]; peptide region: H3 1-13, peptide modifications: H3K4me1, binder concentration: 50 nM",0.00755 ± 0.00014
same,peptide microarray binding signal,"[1]; peptide region: H3 1-13, peptide modifications: H3K4me1, binder concentration: 500 nM",0.0155 ± 0.00093
same,peptide microarray binding signal,"[2]; peptide region: H3 1-13, peptide modifications: H3K4me1, binder concentration: 10 nM",0.0269 ± 0.0015
same,peptide microarray binding signal,"[2]; peptide region: H3 1-13, peptide modifications: H3K4me1, binder concentration: 100 nM",0.112 ± 0.035
same,peptide microarray binding signal,[3]; [11],0.0156 ± 0.0047
same,peptide microarray binding signal,[3]; [12],0.0142 ± 0.0025
same,peptide microarray binding signal,[4]; [11],0.00231 ± 0.00034
same,peptide microarray binding signal,[4]; [12],0.00173 ± 1.7e-05
ARTKQTARKSTGG [H3 1-13 A R T Kac Q T A R Kme3 S T G G],peptide microarray binding signal,"[1]; peptide region: H3 1-13, peptide modifications: H3K4ac H3K9me3, binder concentration: 50 nM",0.0136 ± 0.004
same,peptide microarray binding signal,"[1]; peptide region: H3 1-13, peptide modifications: H3K4ac H3K9me3, binder concentration: 500 nM",0.0491 ± 0.024
same,peptide microarray binding signal,"[2]; peptide region: H3 1-13, peptide modifications: H3K4ac H3K9me3, binder concentration: 10 nM",0.0828 ± 0.015
same,peptide microarray binding signal,"[2]; peptide region: H3 1-13, peptide modifications: H3K4ac H3K9me3, binder concentration: 100 nM",0.0894 ± 0.0073
same,peptide microarray binding signal,[3]; [13],0.0339 ± 0.018
same,peptide microarray binding signal,[3]; [14],0.0225 ± 0.0063
same,peptide microarray binding signal,[4]; [13],0.0825 ± 0.052
same,peptide microarray binding signal,[4]; [14],0.0423 ± 0.027
ARTKQTARKSTGG [H3 1-13 A R T K Q T A R K S T G G],peptide microarray binding signal,"[1]; peptide region: H3 1-13, binder concentration: 50 nM",0.0155 ± 0.00087
same,peptide microarray binding signal,"[1]; peptide region: H3 1-13, binder concentration: 500 nM",0.0263 ± 0.0017
same,peptide microarray binding signal,"[2]; peptide region: H3 1-13, binder concentration: 10 nM",0.0231 ± 0.0017
same,peptide microarray binding signal,"[2]; peptide region: H3 1-13, binder concentration: 100 nM",0.00957 ± 0.0015
same,peptide microarray binding signal,[3]; [15],0.00185 ± 0.00055
same,peptide microarray binding signal,[3]; [16],0.00126 ± 6.5e-05
same,peptide microarray binding signal,[4]; [15],0.00196 ± 0.00012
same,peptide microarray binding signal,[4]; [16],0.000807 ± 1.5e-05
ARTKQTARKSTGG [H3 1-13 A R T Kac Q T A R K S T G G],peptide microarray binding signal,"[1]; peptide region: H3 1-13, peptide modifications: H3K4ac, binder concentration: 50 nM",0.0102 ± 0.00024
same,peptide microarray binding signal,"[1]; peptide region: H3 1-13, peptide modifications: H3K4ac, binder concentration: 500 nM",0.0281 ± 0.0023
same,peptide microarray binding signal,"[2]; peptide region: H3 1-13, peptide modifications: H3K4ac, binder concentration: 10 nM",0.214 ± 0.045
same,peptide microarray binding signal,"[2]; peptide region: H3 1-13, peptide modifications: H3K4ac, binder concentration: 100 nM",0.0856 ± 0.085
same,peptide microarray binding signal,[3]; [17],0.00445 ± 0.0025
same,peptide microarray binding signal,[3]; [18],0.00188 ± 0.00011
same,peptide microarray binding signal,[4]; [17],0.00439 ± 0.00098
same,peptide microarray binding signal,[4]; [18],0.0019 ± 0.00014
AVTKAQKKDGKKR [H2B 17-29 A V T K A Q K Kac D G Kac Kac R],peptide microarray binding signal,"[1]; peptide region: H2B 17-29, peptide modifications: H2BK24ac H2BK27ac H2BK28ac, binder concentration: 50 nM",0.00295 ± 3.3e-05
same,peptide microarray binding signal,"[1]; peptide region: H2B 17-29, peptide modifications: H2BK24ac H2BK27ac H2BK28ac, binder concentration: 500 nM",0.00638 ± 0.0005
same,peptide microarray binding signal,"[2]; peptide region: H2B 17-29, peptide modifications: H2BK24ac H2BK27ac H2BK28ac, binder concentration: 10 nM",0.0037 ± 7.9e-05
same,peptide microarray binding signal,"[2]; peptide region: H2B 17-29, peptide modifications: H2BK24ac H2BK27ac H2BK28ac, binder concentration: 100 nM",0.00716 ± 0.00073
same,peptide microarray binding signal,[3]; [19],0.000944 ± 5.4e-05
same,peptide microarray binding signal,[3]; [20],0.00108
same,peptide microarray binding signal,[4]; [19],0.000634 ± 9.9e-06
same,peptide microarray binding signal,[4]; [20],0.00098 ± 3e-05
AVTKAQKKDGKKR [H2B 17-29 A V T K A Q K Kac D G Kac K R],peptide microarray binding signal,"[1]; peptide region: H2B 17-29, peptide modifications: H2BK24ac H2BK27ac, binder concentration: 50 nM",0.00238 ± 4.6e-05
same,peptide microarray binding signal,"[1]; peptide region: H2B 17-29, peptide modifications: H2BK24ac H2BK27ac, binder concentration: 500 nM",0.0059 ± 0.00037
same,peptide microarray binding signal,"[2]; peptide region: H2B 17-29, peptide modifications: H2BK24ac H2BK27ac, binder concentration: 10 nM",0.00197 ± 4.6e-05
same,peptide microarray binding signal,"[2]; peptide region: H2B 17-29, peptide modifications: H2BK24ac H2BK27ac, binder concentration: 100 nM",0.00177 ± 6.2e-05
same,peptide microarray binding signal,[3]; [21],0.00138 ± 0.0002
same,peptide microarray binding signal,[3]; [22],0.000685 ± 7.2e-06
same,peptide microarray binding signal,[4]; [21],0.000227 ± 4.1e-06
same,peptide microarray binding signal,[4]; [22],0.000346 ± 3.8e-06
AVTKAQKKDGKKR [H2B 17-29 A V T K A Q K Kac D G K Kac R],peptide microarray binding signal,"[1]; peptide region: H2B 17-29, peptide modifications: H2BK24ac H2BK28ac, binder concentration: 50 nM",0.00524 ± 0.00097
same,peptide microarray binding signal,"[1]; peptide region: H2B 17-29, peptide modifications: H2BK24ac H2BK28ac, binder concentration: 500 nM",0.00786 ± 0.0018
same,peptide microarray binding signal,"[2]; peptide region: H2B 17-29, peptide modifications: H2BK24ac H2BK28ac, binder concentration: 10 nM",0.00412 ± 0.00017
same,peptide microarray binding signal,"[2]; peptide region: H2B 17-29, peptide modifications: H2BK24ac H2BK28ac, binder concentration: 100 nM",0.00432 ± 0.00035
same,peptide microarray binding signal,[3]; [23],0.00034 ± 3.1e-05
same,peptide microarray binding signal,[3]; [24],0.00131 ± 5.7e-05
same,peptide microarray binding signal,[4]; [23],0.000695 ± 4.4e-05
same,peptide microarray binding signal,[4]; [24],0.000519 ± 5.6e-06
